Bioassay records: PubChem BioAssay, National Center for Advancing Translational Sciences (NCATS)
Shown are actives, neighbours in structure and some others; about 19% of the full set was active somewhere.
TDP1 inh: TDP1 (human) enzyme inhibition. Q9NUW8. recombinant TDP1, AlphaScreen DNA substrate cleavage. Potency, µM (top dose mostly 130 µM), inactives show at the highest dose activity change, negative = inhibition, hits mostly inhibitors. 350,000 compounds, 0.28% hits. AID 485290; also: potency is read from the fitted curve at half-maximal effect; nearly all actives have a fitted effect of over 40% in size
Target sequence (Q9NUW8 whole entry, looked up): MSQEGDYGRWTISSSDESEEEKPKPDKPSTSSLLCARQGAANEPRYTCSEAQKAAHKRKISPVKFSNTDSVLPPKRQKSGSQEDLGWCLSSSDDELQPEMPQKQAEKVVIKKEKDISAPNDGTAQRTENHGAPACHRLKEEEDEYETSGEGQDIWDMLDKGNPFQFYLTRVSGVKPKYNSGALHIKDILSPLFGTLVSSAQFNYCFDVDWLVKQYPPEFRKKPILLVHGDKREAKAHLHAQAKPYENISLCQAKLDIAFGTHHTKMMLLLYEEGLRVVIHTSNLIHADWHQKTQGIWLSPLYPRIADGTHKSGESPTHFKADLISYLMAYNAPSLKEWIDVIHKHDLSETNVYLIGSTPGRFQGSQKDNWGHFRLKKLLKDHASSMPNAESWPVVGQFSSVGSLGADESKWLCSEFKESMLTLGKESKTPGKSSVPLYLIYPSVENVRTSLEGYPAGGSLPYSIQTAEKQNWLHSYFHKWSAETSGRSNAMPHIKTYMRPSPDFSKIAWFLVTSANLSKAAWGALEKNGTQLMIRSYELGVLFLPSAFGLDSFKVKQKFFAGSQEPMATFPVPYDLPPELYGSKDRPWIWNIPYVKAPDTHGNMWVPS
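Signal: AlphaScreen proximity between streptavidin donor and anti-FITC acceptor beads on intact substrate. Reaction: Tdp1 1 nM, substrate 15 nM final, 5 min RT after 15 min compound preincubation.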
DT40 TDP1 no CPT: qHTS for Inhibitors of human tyrosyl-DNA phosphodiesterase 1 (TDP1): qHTS in cells in absence of CPT. DT40 Tdp1-/- hTDP1 cells, no CPT, ATP luminescence, 48 h. Potency, µM (series often up to 46.2 µM), for inactives: at the highest dose activity change, negative = growth inhibition, usual class: inhibitors. 420,000 compounds, 15% hits; also: potency is read from the fitted curve at half-maximal effect; nearly all actives have a fitted effect of over 55% in size
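Growth of hTDP1-complemented DT40 Tdp1-knockout cells is measured by ATP luminescence after at least 48 hr compound exposure at 37 °C, with DMSO substituting for the 20 nM CPT used in the parallel screen.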
Giardia kill: kills Giardia lamblia. Giardia lamblia trophozoite viability. activity change, % at 7.66 µM, hits read low. 340,000 compounds, 0.15% hits. AID 540267; in the data active = activity change below about -80%; inconclusive = between about -30% and that limit;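 also: parasites exposed to compound for two days anaerobically before the ATP read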
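Trophozoite viability was measured as ATP-dependent luminescence, read 15-30 min after reagent addition. Before that, parasites at 100 cells/well were exposed to compounds for 48 h, anaerobically, at 37 deg C.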
ELG1 DNA repair: inhibitors of ELG1-dependent DNA repair in HEK293T cells; HEK293T ELG1-luciferase reporter, luminescence, 16 h; DNA damage induced by 5-fluorouridine; Potency, µM (highest dose often 46.1 µM), without a hit: at the top dose activity change, negative = inhibition, most hits filed as inhibitors; 330,000 compounds, 2.3% hits; AID 504467; also: potency is read from the fitted curve at half-maximal effect; nearly all actives have a fitted effect of over 55% in size
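Luminescence from the luciferase reporter, measured 30 min after ONE-Glo reagent at room temperature, was the read-out. Beforehand, 2,000 cells per well were exposed for 16 hr at 37 °C to 5-fluorouridine together with compound or vehicle.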
DT40 TDP1 CPT: DT40-hTDP1 cell growth loss with CPT | chicken DT40 Tdp1-/-;hTDP1 cells + 20 nM CPT, ATP luminescence, 48 h | Potency, µM (doses to about 46.2 µM), for inactives: at the top dose activity change, negative = growth inhibition, hits mostly inhibitors | 420,000 compounds, 12% hits | AID 686979; also: potency is read from the fitted curve at half-maximal effect; nearly all actives have a fitted effect of over 55% in size
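Chicken DT40 Tdp1-/- cells complemented with human TDP1, 400 cells/well, exposed to compounds plus 20 nM camptothecin for at least 48 h at 37 C; viability read as ATP content by CellTiter-Glo luminescence.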
IL-1B inflam inh: inhibitors of inflammasome signaling (IL-1 beta secretion); THP-1 LPS/ATP IL-1B secretion, AlphaLISA, 16 h; active compounds read low; activity change, % at 57.5 µM; 360,000 compounds, 4.7% hits; AID 743279; in the data active = activity change below about -50%; inconclusive = mostly about -30% to -49%
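THP-1 cells pretreated 1 hr with compounds (up to 57.5 uM final), then stimulated with LPS (250 ng/mL final) plus ATP (1.25 mM final); secreted IL-1B measured by AlphaLISA after 16 hr, decreased signal indicating inhibition.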
ELG1 FLuc counter: luciferase inhibition in cell-free luciferin readout for ELG1 hits; cell-free firefly luciferase luminescence counter-screen, ViewLux; shares compounds with ELG1 DNA repair; Potency, µM (doses to about 46.1 µM), for the others: at the top dose activity change, negative = inhibition, actives largely listed as inhibitors; 350 compounds, 3% hits; AID 624247; also: potency is read from the fitted curve at half-maximal effect
ELG1-Luc inh: confirmation of human ELG1-dependent DNA repair inhibitors; shares compounds with ELG1 DNA repair; HEK293T ELG1-luciferase levels, luminescence; cells co-treated with 5-fluorouridine; Potency, µM (doses to about 46.1 µM), for the others: at the highest dose activity change, negative = inhibition, usual class: inhibitors; 670 compounds, 68% hits; also: potency is read from the fitted curve at half-maximal effect; nearly all actives have a fitted effect of over 55% in size
ELG1-Luc MMS: confirmation of human ELG1 repair inhibitors, MMS stimulated; shares compounds with ELG1 DNA repair; HEK293T luciferase-tagged ELG1 level, MMS stimulated; Potency, µM (titrated, usually from 46.1 µM), for the others: at the top dose activity change, negative = inhibition, most hits filed as inhibitors; 670 compounds, 53% hits; also: potency is read from the fitted curve at half-maximal effect; nearly all actives have a fitted effect of over 60% in size
ELG1 5-FU: confirmation of ELG1 repair inhibitors: viability with 5FU | shares compounds with ELG1 DNA repair | cell viability with 5-FU, ELG1-dependent repair | Potency, µM (titrated, usually from 46.1 µM), for inactives: at the top dose activity change, negative = viability loss, most hits filed as cytotoxic | AID 624250 | 670 tested, under 10 active;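 also: ELG1-luc HEK293T cells cotreated with 5-fluorouridine at 10 µM final; potency is read from the fitted curve at half-maximal effect; viability measured 16 h after compound addition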
ELG1 MMS viab: confirmation of ELG1 repair inhibitors: viability with MMS | AID 624251 | 670 compounds, 33% hits | shares compounds with ELG1 DNA repair | Potency, µM (titrated, usually from 46.1 µM), for the others: top-dose activity change, negative = viability loss, hits mostly cytotoxic | Cell viability with MMS, ELG1-dependent DNA repair;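 also: ELG1-luc HEK293T cells co-treated with 10 µM MMS; potency is read from the fitted curve at half-maximal effect; viability read 16 h after compound addition; nearly all actives have a fitted effect of over 60% in size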
ELG1 unstim viab: unstimulated viability counter-screen for ELG1 repair hits | Potency, µM (doses to about 45.9 µM), for inactives: at the top dose activity change, negative = loss of viability, usual class: cytotoxic | AID 624252 | cell viability counter-screen, unstimulated, luminescence | 900 compounds, 8% hits | shares compounds with ELG1 DNA repair;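 also: potency is read from the fitted curve at half-maximal effect; compound exposure lasted 16 hours before reading; nearly all actives have a fitted effect of over 55% in size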
FLuc biochem: inhibits purified firefly luciferase, counter-screen for ELG1 hits. Potency, µM (highest dose often 57.5 µM), for inactives: at the top dose activity, negative = inhibition, hits mostly inhibitors. purified firefly luciferase, luminescence counter-screen. AID 624253. 350 compounds, 10% hits. shares compounds with ELG1 DNA repair; also: potency is read from the fitted curve at half-maximal effect
* = called active by the depositor; i = inactive; ? = inconclusive; . = not tested or not shown; [ ] = dose if it differs, or a comment. Unless noted, calls follow the shape of the dose curve; as a rule, active = well fitted curve in the direction sought with a large enough effect; inconclusive = small, poorly fitted or top-dose-only effect, or another doubt; inactive = no such curve, though single readings can be large; an effect the other way counts as inactive or inconclusive. % is scaled to controls: 0 for no effect and ±100 for the full control effect.

SMILES	TDP1 inh	DT40 TDP1 no CPT	Giardia kill	ELG1 DNA repair	DT40 TDP1 CPT	IL-1B inflam inh	ELG1-Luc inh	ELG1-Luc MMS	ELG1 5-FU	ELG1 MMS viab	ELG1 unstim viab	others
Cc1sc2ncnc(NC3CCN(Cc4ccccc4)CC3)c2c1C	-3%	3.7µM*	9	2.1µM*	2.6µM*	?	?	1.3µM*	-4%	1.6µM*	?
CN(CC(=O)Nc1ccccc1Br)C(=O)c1ccc(-c2ccc(Cl)cc2)o1	2%	?	1	0.37µM*	?	8	?	22µM*	-8%	25µM*	?	ELG1 FLuc counter=16%;FLuc biochem=21µM*
CCCC(=Nc1ccccc1OC)C1=C(O)CC(c2ccccc2)CC1=O (stereo not given)	0%	?	5	3%	?	i	.	.	.	.	.
O=Cc1cn(CC(=O)Nc2ccc(F)cc2)c2ccccc12	6%	9.2µM*	6	3.7µM*	?	32	-4%	3.1µM*	-3%	14µM*	-3%
O=C(COc1ccccc1Cl)Nc1ccc(-c2nc3ccccc3s2)cc1	1%[12.3 µM]	6.5µM*	6	.	5.8µM*	.	.	.	.	.	?
CCC[C@@H]1C[C@@H](C(=O)N[C@@H]([C@H]2O[C@H](SC)[C@H](O)[C@@H](O)[C@H]2O)[C@H](C)Cl)N(C)C1	.	-12%	.	.	-28%	.	.	.	.	.	.
Cc1cc(O)c(C(c2ccc(F)cc2)N2CCCCC2)c(=O)n1Cc1ccco1 (stereo not given)	5%	-1%	.	.	-9%	.	.	.	.	.	.
Fc1ccc(Nc2nc(-c3ccncc3)nc3ccccc23)cc1F	0%	.	-18	1.8µM*	.	-5	1.4µM*	?	?	-7%	?	ELG1 FLuc counter=2%;FLuc biochem=4%
CC(=O)c1cc2c(cc1NC(=O)CSc1nc3ccccc3o1)OCO2	-1%	-27%	-6	?	-19%	0	.	.	.	.	10%	ELG1 FLuc counter=67%;FLuc biochem=4%
Cc1ccc(S(=O)(=O)NCC(c2ccc(N(C)C)cc2)N2CCCC2)cc1 (stereo not given)	6%	?	.	.	?	.	.	.	.	.	.
O=C(NNc1ccccn1)C(c1ccccc1)c1ccccc1	2%	12%	17	-6%	9%	0	.	.	.	.	.
C[C@@H]1CN([C@@H](C)CO)C(=O)c2cc(N(C)C)ccc2O[C@@H]1CN(C)S(C)(=O)=O	0%	5%	-16	?	3%	2	.	.	.	.	.
Nc1[nH]nc2nc(-c3ccccc3)[nH]c(=O)c12	6%	?	-11	?	-3%	-25	.	.	.	.	.
Fc1ccccc1-c1csc(=Nc2cccnc2)n1CCCn1ccnc1	7%	16µM*	-9	10µM*	26µM*	?	13µM*	20µM*	1%	22µM*	?	ELG1 FLuc counter=16%;FLuc biochem=?
COc1cc(-c2cnc3ccccc3c2)cc2c1OCCN(C(=O)CCn1nc(C)cc1C)C2	.	-25%	.	.	3%[9.04 µM]	.	.	.	.	.	.
NC(=O)C1CCN(c2ccc(S(=O)(=O)N3CCC(Cc4ccccc4)CC3)cn2)CC1	3%	13µM*	20	?	?	-1	-15%	2µM*	-10%	2.5µM*	?
CCOC(=O)c1c(C)[nH]c(C(=O)Nc2cc(OCC)c(N3CCOCC3)cc2OCC)c1C	1%	?	-2	4.6µM*	?	1	5.6µM*	19%	?	0%	-16%
CC(=O)N(C)c1ccc(/C=C2\C=Cc3ccccc32)cc1	.	7.1µM*	.	.	6.3µM*	.	.	.	.	.	?	ELG1 FLuc counter=71%;FLuc biochem=0.23µM*
O=C(CSc1nc2ccc(NC(=O)CSc3nnnn3Cc3ccccc3)cc2s1)Nc1ccccc1	0%	-22%	4	4.6µM*	-17%	28	?	7.9µM*	-2%	13µM*	?
CC1(N(O)C=C2C=CC(=O)C=C2)CCCCC1=O (stereo not given)	-8%	32%	18	?	-8%	8	.	.	.	.	.
COc1cccc(C2(CC(=O)N3CCC(c4nc5ccccc5o4)CC3)CC(=O)N(C)C2=O)c1 (stereo not given)	.	1%	.	.	7%	.	.	.	.	.	.
Cc1ccc(NC(=O)c2csc(-c3ccccc3)c2C)cc1	7%	?	?	?	?	-23	.	.	.	.	.
COc1cc2c(cc1OC)-c1cc(N3CCc4ccccc43)nc(=O)n1CC2	0%	?	-7	?	?	-66*	2.8µM*	26%	?	?	?
CC1CCCCN1c1ncnc(N)c1[N+](=O)[O-] (stereo not given)	5%	?	4	3.3µM*	?	-78*	7.1µM*	14µM*	2%	?	6%
O=c1c2ccccc2nc(SCc2ccccc2Cl)n1Cc1ccccc1	-2%	-7%	-3	-2%	-2%	12	.	.	.	.	.
